# Data: ChEMBL document CHEMBL2218924, “A broad activity screen in support of a chemogenomic map for kinase signalling research and drug discovery” (Biochem J, 2013)
# Assays:
# [1] = target: Serine/threonine-protein kinase SIK1 (Homo sapiens) (UniProt P57059); details: at 10 µM
# [2] = target: SRSF protein kinase 1 (Homo sapiens) (UniProt Q96SB4); details: at 1 µM
# [3] = target: SRSF protein kinase 1 (Homo sapiens) (UniProt Q96SB4); details: at 10 µM
# [4] = target: SRSF protein kinase 2 (Homo sapiens) (UniProt P78362); details: at 1 µM
# SRSF protein kinase 2 (Homo sapiens), sequence (P78362 whole entry, looked up): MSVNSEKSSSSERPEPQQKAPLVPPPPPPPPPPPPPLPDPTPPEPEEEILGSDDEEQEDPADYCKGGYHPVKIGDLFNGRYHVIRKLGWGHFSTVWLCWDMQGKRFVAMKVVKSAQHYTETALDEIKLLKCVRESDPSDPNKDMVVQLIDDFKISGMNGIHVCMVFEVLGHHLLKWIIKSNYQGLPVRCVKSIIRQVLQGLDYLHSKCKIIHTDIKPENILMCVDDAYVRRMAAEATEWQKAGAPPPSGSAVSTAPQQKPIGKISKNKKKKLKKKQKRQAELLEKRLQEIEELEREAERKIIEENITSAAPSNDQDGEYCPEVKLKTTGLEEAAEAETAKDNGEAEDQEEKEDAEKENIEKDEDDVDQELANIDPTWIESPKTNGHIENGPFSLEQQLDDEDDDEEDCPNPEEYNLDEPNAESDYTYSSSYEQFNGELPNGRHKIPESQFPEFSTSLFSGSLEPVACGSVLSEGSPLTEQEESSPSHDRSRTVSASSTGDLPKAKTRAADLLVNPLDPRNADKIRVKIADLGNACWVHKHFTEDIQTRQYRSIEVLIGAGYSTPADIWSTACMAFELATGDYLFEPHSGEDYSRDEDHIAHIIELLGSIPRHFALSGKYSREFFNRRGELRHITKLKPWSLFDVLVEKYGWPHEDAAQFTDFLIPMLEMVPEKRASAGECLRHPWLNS
# [5] = target: SRSF protein kinase 2 (Homo sapiens) (UniProt P78362); details: at 10 µM
# [6] = target: Serine/threonine-protein kinase 33 (Homo sapiens) (UniProt Q9BYT3); details: at 1 µM
# Serine/threonine-protein kinase 33 (Homo sapiens), sequence (Q9BYT3 whole entry, looked up): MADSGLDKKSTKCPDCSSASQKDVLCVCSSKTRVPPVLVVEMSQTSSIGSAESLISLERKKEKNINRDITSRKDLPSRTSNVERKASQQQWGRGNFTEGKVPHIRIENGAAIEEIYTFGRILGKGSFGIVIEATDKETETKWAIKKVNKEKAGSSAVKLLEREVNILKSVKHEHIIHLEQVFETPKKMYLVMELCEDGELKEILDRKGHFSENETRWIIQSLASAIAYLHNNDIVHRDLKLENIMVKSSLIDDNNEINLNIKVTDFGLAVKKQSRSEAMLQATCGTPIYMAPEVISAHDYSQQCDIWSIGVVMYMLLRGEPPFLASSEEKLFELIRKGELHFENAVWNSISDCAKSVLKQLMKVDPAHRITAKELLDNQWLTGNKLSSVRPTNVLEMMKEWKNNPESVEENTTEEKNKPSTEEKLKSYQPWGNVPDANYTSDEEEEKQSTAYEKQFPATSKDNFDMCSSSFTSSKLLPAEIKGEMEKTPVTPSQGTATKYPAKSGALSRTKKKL
# [7] = target: Serine/threonine-protein kinase 33 (Homo sapiens) (UniProt Q9BYT3); details: at 10 µM
# [8] = target: Serine/threonine-protein kinase PLK2 (Homo sapiens) (UniProt Q9NYY3); details: at 1 µM
# Serine/threonine-protein kinase PLK2 (Homo sapiens), sequence (Q9NYY3 whole entry, looked up): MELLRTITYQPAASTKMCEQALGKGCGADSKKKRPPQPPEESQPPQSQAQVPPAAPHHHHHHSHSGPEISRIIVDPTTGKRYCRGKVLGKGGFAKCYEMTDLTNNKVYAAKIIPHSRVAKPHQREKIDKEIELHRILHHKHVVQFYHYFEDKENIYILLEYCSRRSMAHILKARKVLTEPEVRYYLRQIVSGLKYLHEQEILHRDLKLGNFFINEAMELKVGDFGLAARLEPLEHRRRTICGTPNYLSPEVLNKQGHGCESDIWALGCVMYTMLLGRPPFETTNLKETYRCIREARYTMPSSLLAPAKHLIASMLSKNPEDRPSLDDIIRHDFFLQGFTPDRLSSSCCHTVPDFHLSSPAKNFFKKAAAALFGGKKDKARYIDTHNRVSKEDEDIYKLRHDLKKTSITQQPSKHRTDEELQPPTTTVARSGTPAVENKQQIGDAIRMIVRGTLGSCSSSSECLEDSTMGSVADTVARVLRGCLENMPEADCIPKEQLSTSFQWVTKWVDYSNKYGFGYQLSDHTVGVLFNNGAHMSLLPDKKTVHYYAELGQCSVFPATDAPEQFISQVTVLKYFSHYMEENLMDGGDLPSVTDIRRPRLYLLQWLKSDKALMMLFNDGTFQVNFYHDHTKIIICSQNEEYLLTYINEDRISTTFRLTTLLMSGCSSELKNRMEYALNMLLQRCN
# [9] = target: Serine/threonine-protein kinase PLK2 (Homo sapiens) (UniProt Q9NYY3); details: at 10 µM
# [10] = target: Tyrosine-protein kinase SYK (Homo sapiens) (UniProt P43405); details: at 1 µM
# [11] = target: Tyrosine-protein kinase SYK (Homo sapiens) (UniProt P43405); details: at 10 µM
# [12] = target: T1, Mitogen-activated protein kinase kinase kinase 7 (Homo sapiens) (UniProt O43318); details: at 1 µM
# T1 sequence (whole entry): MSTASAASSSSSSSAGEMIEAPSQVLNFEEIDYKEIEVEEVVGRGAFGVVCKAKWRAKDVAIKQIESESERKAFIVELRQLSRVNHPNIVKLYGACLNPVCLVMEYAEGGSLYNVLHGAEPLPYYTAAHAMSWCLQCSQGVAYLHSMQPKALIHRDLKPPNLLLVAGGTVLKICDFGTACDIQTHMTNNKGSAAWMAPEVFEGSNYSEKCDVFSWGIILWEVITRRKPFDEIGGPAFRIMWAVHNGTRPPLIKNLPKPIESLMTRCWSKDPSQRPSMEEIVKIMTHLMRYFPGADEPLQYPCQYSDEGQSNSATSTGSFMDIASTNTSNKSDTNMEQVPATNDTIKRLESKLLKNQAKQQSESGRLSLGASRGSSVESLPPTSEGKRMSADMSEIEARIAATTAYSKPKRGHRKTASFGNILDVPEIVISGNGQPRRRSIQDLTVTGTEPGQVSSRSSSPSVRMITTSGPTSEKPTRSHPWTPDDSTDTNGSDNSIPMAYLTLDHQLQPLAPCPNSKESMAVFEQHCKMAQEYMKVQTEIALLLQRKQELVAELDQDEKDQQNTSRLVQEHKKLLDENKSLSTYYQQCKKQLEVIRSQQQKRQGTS
# [13] = target: T1, Mitogen-activated protein kinase kinase kinase 7 (Homo sapiens); details: at 10 µM
# [14] = target: T2, Serine/threonine-protein kinase TAO1 (Homo sapiens) (UniProt Q7L7X3); details: at 1 µM
# T2 sequence (whole entry): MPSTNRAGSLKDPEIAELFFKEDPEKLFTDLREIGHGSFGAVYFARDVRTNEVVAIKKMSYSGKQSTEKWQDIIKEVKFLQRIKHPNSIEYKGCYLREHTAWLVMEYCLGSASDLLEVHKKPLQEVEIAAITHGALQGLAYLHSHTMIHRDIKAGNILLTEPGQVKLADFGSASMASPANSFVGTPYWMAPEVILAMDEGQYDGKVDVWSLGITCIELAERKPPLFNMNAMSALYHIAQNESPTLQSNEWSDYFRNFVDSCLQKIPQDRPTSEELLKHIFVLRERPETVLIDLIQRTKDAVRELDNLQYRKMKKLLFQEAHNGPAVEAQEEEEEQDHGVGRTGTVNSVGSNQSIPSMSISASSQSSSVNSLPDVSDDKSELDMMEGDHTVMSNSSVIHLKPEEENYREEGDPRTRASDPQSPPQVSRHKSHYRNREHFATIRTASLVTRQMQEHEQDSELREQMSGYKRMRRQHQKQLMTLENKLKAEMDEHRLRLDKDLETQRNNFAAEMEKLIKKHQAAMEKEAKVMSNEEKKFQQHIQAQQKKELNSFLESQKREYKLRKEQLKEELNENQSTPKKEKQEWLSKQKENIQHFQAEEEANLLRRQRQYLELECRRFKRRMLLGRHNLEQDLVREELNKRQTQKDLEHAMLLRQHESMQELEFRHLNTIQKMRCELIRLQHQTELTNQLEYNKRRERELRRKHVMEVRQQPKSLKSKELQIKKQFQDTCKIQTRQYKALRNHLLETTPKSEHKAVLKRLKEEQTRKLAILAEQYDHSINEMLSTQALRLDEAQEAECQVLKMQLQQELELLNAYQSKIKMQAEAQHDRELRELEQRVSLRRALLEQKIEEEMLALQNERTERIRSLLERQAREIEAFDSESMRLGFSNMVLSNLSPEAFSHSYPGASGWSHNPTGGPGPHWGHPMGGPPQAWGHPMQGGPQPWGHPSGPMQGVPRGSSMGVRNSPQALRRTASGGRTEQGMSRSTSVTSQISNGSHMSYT
# [15] = target: T2, Serine/threonine-protein kinase TAO1 (Homo sapiens); details: at 10 µM
# [16] = target: T3, Serine/threonine-protein kinase TAO2 (Homo sapiens) (UniProt Q9UL54); details: at 1 µM
# T3 sequence (whole entry): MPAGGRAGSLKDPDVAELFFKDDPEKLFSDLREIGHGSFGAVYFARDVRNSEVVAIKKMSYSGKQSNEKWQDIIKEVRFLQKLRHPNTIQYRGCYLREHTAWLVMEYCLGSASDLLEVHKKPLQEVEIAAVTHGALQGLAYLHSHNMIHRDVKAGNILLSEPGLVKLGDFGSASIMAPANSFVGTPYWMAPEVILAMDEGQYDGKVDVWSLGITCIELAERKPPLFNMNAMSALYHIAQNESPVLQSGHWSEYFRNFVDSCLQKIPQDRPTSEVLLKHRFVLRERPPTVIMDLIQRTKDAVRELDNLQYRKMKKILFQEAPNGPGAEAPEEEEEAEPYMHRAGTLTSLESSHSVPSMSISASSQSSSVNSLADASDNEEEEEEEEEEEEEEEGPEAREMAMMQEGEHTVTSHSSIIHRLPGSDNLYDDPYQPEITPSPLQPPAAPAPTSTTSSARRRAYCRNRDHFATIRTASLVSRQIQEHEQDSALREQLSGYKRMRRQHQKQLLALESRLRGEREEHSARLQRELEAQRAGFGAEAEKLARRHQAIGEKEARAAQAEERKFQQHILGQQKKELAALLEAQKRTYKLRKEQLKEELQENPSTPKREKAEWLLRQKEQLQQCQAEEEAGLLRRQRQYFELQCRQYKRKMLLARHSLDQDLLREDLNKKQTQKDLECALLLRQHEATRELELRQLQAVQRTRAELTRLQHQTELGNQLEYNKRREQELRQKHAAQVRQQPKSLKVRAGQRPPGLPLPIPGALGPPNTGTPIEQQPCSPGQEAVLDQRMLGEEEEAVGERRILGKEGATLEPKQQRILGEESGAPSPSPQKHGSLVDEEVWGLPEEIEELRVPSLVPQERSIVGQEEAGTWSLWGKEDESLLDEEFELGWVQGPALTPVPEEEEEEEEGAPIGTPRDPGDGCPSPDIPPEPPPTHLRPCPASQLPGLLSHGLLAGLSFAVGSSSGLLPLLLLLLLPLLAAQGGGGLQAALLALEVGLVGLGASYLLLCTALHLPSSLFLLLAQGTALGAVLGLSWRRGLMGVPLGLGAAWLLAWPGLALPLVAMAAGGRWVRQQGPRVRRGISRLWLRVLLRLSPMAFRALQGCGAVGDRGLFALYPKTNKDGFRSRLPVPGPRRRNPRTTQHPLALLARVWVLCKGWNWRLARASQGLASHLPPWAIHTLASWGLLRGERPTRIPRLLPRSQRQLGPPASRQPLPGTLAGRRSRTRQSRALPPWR
# [17] = target: T3, Serine/threonine-protein kinase TAO2 (Homo sapiens); details: at 10 µM
# [18] = target: T4, Serine/threonine-protein kinase TAO3 (Homo sapiens) (UniProt Q9H2K8); details: at 1 µM
# T4 sequence (whole entry): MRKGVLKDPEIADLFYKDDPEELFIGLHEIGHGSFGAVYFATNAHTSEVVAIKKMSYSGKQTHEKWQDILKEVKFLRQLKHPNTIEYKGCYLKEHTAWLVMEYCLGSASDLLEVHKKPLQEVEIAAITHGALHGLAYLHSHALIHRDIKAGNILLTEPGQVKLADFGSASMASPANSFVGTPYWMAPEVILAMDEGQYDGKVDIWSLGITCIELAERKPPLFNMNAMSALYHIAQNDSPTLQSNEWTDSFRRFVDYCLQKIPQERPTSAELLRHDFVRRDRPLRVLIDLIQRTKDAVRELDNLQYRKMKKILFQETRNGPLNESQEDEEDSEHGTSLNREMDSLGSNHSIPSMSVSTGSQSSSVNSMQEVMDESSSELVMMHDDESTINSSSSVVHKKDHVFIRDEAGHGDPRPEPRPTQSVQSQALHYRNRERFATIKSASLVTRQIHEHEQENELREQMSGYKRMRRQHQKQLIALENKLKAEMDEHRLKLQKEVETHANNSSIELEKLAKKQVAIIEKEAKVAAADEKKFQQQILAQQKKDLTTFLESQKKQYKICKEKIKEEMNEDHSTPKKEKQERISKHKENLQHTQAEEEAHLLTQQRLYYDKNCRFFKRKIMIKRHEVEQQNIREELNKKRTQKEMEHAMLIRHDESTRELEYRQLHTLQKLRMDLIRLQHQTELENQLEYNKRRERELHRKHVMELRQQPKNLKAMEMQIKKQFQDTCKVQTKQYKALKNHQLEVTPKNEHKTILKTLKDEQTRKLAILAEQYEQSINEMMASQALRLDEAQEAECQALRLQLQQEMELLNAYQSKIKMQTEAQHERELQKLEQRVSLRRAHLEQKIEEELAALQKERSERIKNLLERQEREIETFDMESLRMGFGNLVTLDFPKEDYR
# [19] = target: T4, Serine/threonine-protein kinase TAO3 (Homo sapiens); details: at 10 µM
# [20] = target: T5, Serine/threonine-protein kinase TBK1 (Homo sapiens) (UniProt Q9UHD2); details: at 1 µM
# T5 sequence (whole entry): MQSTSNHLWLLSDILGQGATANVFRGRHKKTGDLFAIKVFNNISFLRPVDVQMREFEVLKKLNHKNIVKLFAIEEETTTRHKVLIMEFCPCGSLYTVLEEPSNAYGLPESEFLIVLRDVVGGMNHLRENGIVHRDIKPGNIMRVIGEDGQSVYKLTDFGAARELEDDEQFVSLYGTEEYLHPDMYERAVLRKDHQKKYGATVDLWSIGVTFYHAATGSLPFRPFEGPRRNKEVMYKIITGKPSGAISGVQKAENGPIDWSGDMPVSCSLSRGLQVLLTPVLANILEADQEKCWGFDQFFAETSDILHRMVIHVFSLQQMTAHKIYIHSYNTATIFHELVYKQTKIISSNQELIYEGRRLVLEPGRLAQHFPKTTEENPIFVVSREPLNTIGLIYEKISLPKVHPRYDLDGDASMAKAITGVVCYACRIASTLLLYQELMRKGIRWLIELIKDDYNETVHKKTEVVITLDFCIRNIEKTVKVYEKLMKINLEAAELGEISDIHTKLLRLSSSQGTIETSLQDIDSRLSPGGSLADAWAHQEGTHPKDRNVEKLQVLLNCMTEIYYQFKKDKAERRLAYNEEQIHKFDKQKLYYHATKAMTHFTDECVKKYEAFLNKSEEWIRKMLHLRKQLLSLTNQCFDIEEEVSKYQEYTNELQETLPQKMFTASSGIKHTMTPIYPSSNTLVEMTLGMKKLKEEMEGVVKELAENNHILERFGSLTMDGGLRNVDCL
# Serine/threonine-protein kinase SIK1 (Homo sapiens), sequence (P57059 whole entry): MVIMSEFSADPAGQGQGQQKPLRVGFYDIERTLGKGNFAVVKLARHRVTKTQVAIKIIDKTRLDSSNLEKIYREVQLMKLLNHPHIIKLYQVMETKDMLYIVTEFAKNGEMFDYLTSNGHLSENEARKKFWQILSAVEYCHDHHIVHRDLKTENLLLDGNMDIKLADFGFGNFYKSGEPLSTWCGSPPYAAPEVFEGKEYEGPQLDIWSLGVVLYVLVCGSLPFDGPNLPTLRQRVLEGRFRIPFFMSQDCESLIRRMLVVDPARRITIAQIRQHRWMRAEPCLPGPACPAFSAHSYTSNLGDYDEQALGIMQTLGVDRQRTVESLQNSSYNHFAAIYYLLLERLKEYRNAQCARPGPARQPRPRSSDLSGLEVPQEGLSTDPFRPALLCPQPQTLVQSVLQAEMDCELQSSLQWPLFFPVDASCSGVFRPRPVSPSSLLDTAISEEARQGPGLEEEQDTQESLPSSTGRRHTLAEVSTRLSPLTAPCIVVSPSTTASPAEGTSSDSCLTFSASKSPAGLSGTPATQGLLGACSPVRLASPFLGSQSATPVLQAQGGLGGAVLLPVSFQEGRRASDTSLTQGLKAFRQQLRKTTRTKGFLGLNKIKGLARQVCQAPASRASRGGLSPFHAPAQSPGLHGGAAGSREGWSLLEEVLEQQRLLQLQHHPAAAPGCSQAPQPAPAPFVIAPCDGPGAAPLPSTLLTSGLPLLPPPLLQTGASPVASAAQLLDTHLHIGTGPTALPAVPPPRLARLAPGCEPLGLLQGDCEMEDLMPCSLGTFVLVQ
# SRSF protein kinase 1 (Homo sapiens), sequence (Q96SB4 whole entry): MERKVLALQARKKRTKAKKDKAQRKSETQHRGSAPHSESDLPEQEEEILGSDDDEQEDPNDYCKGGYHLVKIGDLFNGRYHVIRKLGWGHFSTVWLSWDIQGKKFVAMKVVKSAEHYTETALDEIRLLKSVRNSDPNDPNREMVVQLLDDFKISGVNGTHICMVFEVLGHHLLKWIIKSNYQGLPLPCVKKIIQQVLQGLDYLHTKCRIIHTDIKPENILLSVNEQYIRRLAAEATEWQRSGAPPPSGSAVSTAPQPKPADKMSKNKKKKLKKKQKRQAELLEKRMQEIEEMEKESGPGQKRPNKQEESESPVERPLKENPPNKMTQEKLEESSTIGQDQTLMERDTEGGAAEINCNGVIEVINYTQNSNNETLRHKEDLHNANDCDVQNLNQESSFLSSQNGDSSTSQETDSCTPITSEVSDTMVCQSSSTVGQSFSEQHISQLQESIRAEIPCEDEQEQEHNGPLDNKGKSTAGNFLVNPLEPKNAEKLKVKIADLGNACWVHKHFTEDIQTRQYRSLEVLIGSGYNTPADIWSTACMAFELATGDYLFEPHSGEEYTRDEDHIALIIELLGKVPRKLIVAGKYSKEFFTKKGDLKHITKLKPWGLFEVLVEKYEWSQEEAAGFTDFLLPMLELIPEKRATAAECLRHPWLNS
Structure (SMILES),residual activity [1] [%],residual activity [2] [%],residual activity [3] [%],residual activity [4] [%],residual activity [5] [%],residual activity [6] [%],residual activity [7] [%],residual activity [8] [%],residual activity [9] [%],residual activity [10] [%],residual activity [11] [%],residual activity [12] [%],residual activity [13] [%],residual activity [14] [%],residual activity [15] [%],residual activity [16] [%],residual activity [17] [%],residual activity [18] [%],residual activity [19] [%],residual activity [20] [%]
COc1cc2nccc(Oc3ccc(NC(=S)NC(=O)c4ccccc4C)cc3)c2cc1OC,37,102,96,100,91,97,90,72,35,99,65,87,87,91,71,89,75,78,67,57
O=C(c1cc2cc(O)ccc2[nH]1)c1cc2cc(O)ccc2[nH]1,8,81,79,,71,83,62,,78,82,46,62,23,70,28,80,32,66,22,16
Nc1ncnc2[nH]nc(Nc3ccc(F)cc3)c12,6,95,79,104,,100,94,102,95,91,97,,,107,,102,91,101,,77
Nc1n[nH]c2nc3ccccc3nc12,72,,,94,82,98,83,99,68,,,91,74,,75,93,85,,,78
NC(=O)c1cccc(-c2cc(Nc3ccc(OC(F)(F)F)cc3)ncn2)c1,7,,97,,,,,,,,,,95,,,,,,,98
Nc1nc(Nc2ccc(S(N)(=O)=O)cc2)nn1C(=O)c1c(F)cccc1F,6,56,7,,,,76,96,60,47,11,82,34,15,4,6,2,18,4,72
